Bioassay records (PubChem BioAssay)
Tau fluor cs – counter-screen for tau fibril formation inhibitors | AID 1463 | Potency, µM (highest dose often 57.7 µM) | tau K18 P301L Alexa594 fluorescence, heparin fibrillization | hit rate 0.93% among 280,000; further: nearly all actives have a fitted effect of over 55% in size
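Human tau K18 P301L (15 uM unlabeled, 0.24 uM Alexa 594-labeled) in 100 mM sodium acetate pH 7 with 20 uM heparin, 6 hr at 37 C. ThT 30 uM added, 1 hr ambient; Alexa 594 FP and total fluorescence read at 555/632 nm.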
Coupling enz – inhibits coupling enzyme system, counter-screen for aldolase hits; coupling enzyme system counterscreen, AmpLite Red fluorescence; activity change, negative = inhibition, % at 58.2 µM, hits read low; hit rate 0.67% among 290,000; AID 2472; in the data active means activity change below about -30%
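Coupling enzymes only (glyceraldehyde-3-phosphate) + compound, at 57.5 uM final, 10 min RT; add substrate/coupling/AmpLite Red mix, 20 min RT; fluorescence ex 525/em 598 nm. Actives flag coupling-system interference.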
Tau fibril FP – blocks human tau fibril formation measured by polarization; K18 P301L tau heparin fibrillization, Alexa594 FP, 6 h; hit rate 0.39% among 280,000; Potency, µM (series often up to 57.7 µM), most hits filed as inhibitors; AID 1468; further: nearly all actives have a fitted effect of over 55% in size
Target sequence (P10636 561-689 P618L limits assumed): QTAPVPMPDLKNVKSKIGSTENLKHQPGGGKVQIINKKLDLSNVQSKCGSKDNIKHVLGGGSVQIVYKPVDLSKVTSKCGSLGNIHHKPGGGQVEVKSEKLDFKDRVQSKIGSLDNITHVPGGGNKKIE
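Compound effects on tau fibrillization are measured by Alexa 594 fluorescence polarization (ex 555, em 632 nm). K18 P301L tau is used at 15 uM with 0.24 uM labeled tracer, and 20 uM heparin induces aggregation over 6 hr at 37 C.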
Tau fibril ThT – blocks human tau fibril formation measured by thioflavin T | recombinant tau K18 P301L, heparin-induced fibrillization, ThT fluorescence | Potency, µM (highest dose often 57.4 µM), most hits filed as inhibitors | hit rate 2.1% among 270,000; further: nearly all actives have a fitted effect of over 55% in size
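Fibril formation assay: tau K18 P301L at 15 uM with trace Alexa 594 label, heparin inducer 20 uM, pH 7 sodium acetate buffer, 37 C for 6 hr; endpoint ThT signal.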
Of the large screens only hits and unclear results are named; the others gave an inactive call; [ ] = remark or other dose. Hits are enriched below; roughly 2.7% of the tested compounds scored in any of these assays. Unless noted, the call rests on the fitted dose curve; in most records, active means well fitted curve in the direction sought with a large enough effect; inconclusive means small, poorly fitted or top-dose-only effect, or another doubt; inactive means no such curve, though single readings can be large; an effect the other way counts as inactive or inconclusive.

COC(=O)C1CC1[C@H](NC(=O)c1cccnc1)c1ccccc1 (some centres not stated)	none (no result: Tau fluor cs, Tau fibril FP, Tau fibril ThT)
COc1ccnc(CS(=O)c2nc3ccc(OC(F)F)cc3[nH]2)c1OC (configuration not stated)	Tau fibril FP inconclusive, Tau fibril ThT 25µM
CN1C(=O)/C(=C/c2coc3ccc(O)cc3c2=O)SC1=S	Tau fibril ThT inconclusive
Cc1ccc(NC(=O)CSc2nnc3[nH]c(=O)cc(-c4ccccc4)n23)cc1Cl	Tau fibril ThT inconclusive (no result: Coupling enz)
CC(=O)N1CCN(c2ccc(NCc3cccs3)cc2)CC1	Tau fibril FP inconclusive, Tau fibril ThT 28µM
COc1ccc2c(Sc3ccc(C)cc3)c(C(=O)NCC(C)c3ccccc3)[nH]c2c1 (configuration not stated)	none (no result: Coupling enz)
O=c1c(O)c(-c2ccc(O)cc2O)oc2cc(O)cc(O)c12	Tau fluor cs 28µM[quencher], Tau fibril FP inconclusive, Tau fibril ThT 13µM
O=C(O)c1ccccc1N/N=C/c1cc(Br)cc(Br)c1O	Tau fluor cs inconclusive, Tau fibril ThT 14µM
Cc1cccc(/C=N/NC(=O)c2ccc(Br)cc2)c1	none
CCCCC1=CC2=C(c3ccco3)C(=O)C(C)(OC(=O)c3ccc(OC)cc3)C(=O)C2=CN1CCCCO (configuration not stated)	Tau fibril ThT inconclusive
COc1ccccc1N=Cc1nc(-c2ccccc2)oc1OC(C)=O	Tau fluor cs inconclusive, Tau fibril FP inconclusive, Tau fibril ThT 25µM
O=C(CCN1CCN(c2ccccc2)CC1)N/N=C/c1ccc(O)c(O)c1O	Coupling enz -40
Fc1ccc(Nc2nc(SCc3cccc(Cl)c3)nc3ccccc23)cc1	Tau fluor cs inconclusive, Tau fibril FP 8.9µM (no result: Coupling enz)
COc1cccc(CNC(=O)CCNS(=O)(=O)c2ccc3c(c2)CCCC(=O)N3)c1	none (no result: Coupling enz)
COc1ccc(NC(=O)Cc2ccc(Cl)c(Cl)c2)cn1	none
Nc1nc(-c2ccccc2)c(N=Nc2cccnc2)s1	Tau fluor cs inconclusive, Tau fibril ThT 2.8µM
Cc1cccc(OCC(=O)Nc2ccc(N3CCCC3)cc2)c1C	Tau fluor cs inconclusive, Tau fibril ThT 14µM
O=C(Nc1ccc2c(c1)OCCO2)c1cccc(Cl)c1	none (no result: Tau fluor cs, Tau fibril FP, Tau fibril ThT)
Cc1cccc(N2CCN(C(=O)CN3C(=O)COc4ccc(S(=O)(=O)N5CCC(C)CC5)cc43)CC2C)c1 (configuration not stated)	none (no result: Coupling enz)
Fc1ccccc1NC(=S)Nc1cccc2cnccc12	Coupling enz -32, Tau fibril FP inconclusive, Tau fibril ThT inconclusive
N#C/C(=C\c1ccc(N2CCOCC2)c([N+](=O)[O-])c1)c1nc2ccccc2[nH]1	Tau fluor cs 22.4µM[quencher], Tau fibril ThT 5.01µM
COc1ccc(-c2nc3ccccc3nc2-c2ccc(OC)c(OC)c2)cc1OC	none (no result: Tau fluor cs, Tau fibril FP, Tau fibril ThT)
COc1ccccc1-c1cn[nH]c1-c1ccc(OCc2ccc(F)cc2)cc1O	Tau fluor cs 10µM[quencher], Tau fibril FP inconclusive
CCOc1ccc(-c2cc3c(=O)n(Cc4nc(-c5ccc(OCC)c(OC)c5)oc4C)ccn3n2)cc1Cl	none (no result: Coupling enz)
Cn1c(-c2c(N)n(CCc3ccccc3)c3nc4ccccc4nc23)nc2ccccc21	Tau fluor cs 13µM[quencher], Tau fibril ThT inconclusive
CCOc1ccc(C2C(C(=O)C3CC3)N3C=C(C#N)C=CC3C2(C#N)C#N)cc1 (configuration not stated)	Tau fibril FP inconclusive, Tau fibril ThT 16µM
Cc1ccc(-c2cc3ncc(C(=O)c4cc([N+](=O)[O-])ccc4O)cn3n2)cc1	Tau fibril ThT 10µM (no result: Coupling enz)
COC(=O)CSc1cnc2ccccc2n1	none
COc1ccc(N/C(C)=C/C(=O)c2ccccc2)cc1	Tau fibril ThT inconclusive
O=C(C=C=Nc1ccccc1)C(=O)N=C=Cc1ccccc1	Tau fluor cs inconclusive, Tau fibril FP inconclusive, Tau fibril ThT 10µM
O=C1c2cccc3cccc(c23)C(=O)N1c1cccnc1	Tau fluor cs inconclusive, Tau fibril FP 13µM
Fc1ccc(Br)cc1C1C=C(c2ccc(Br)cc2)Nc2nnnn21 (configuration not stated)	none (no result: Coupling enz)
CCOC(=O)c1sc(NC(=O)c2ccc(Cl)s2)cc1C	none
COC1=C(Nc2ccccc2)C(=O)c2ccccc2C1=O	Tau fluor cs inconclusive, Coupling enz -33, Tau fibril FP inconclusive, Tau fibril ThT 7.1µM
O=S(=O)(Nc1ccc(-c2csc(-c3ccccc3)n2)cc1)c1ccc(F)cc1	Tau fluor cs inconclusive, Tau fibril FP 11µM
